# Reference: PubChem BioAssay (EPA / NIEHS)
# Inconclusive results are not listed. Activity calls are given as the source filed them. The calls were made as follows, unless noted: active = hit-call score of the fitted dose curve at least 0.9, where 1 is the maximum; inconclusive = response in the unintended direction; inactive = score below 0.9.
# Assays:
# [1] = molecular target: Glucocorticoid receptor (Homo sapiens) (UniProt P04150); assay: ATG_GR_TRANS: Attagene TRANS-FACTORIAL HepG2 Assay for human Glucocorticoid Receptor (GR) (AID 2282978); conditions: HepG2 Attagene TRANS GR reporter, mRNA transcription;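 also: activators score as hits since higher reporter transcript over DMSO is fitted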
# Chain of Glucocorticoid receptor (Homo sapiens) (P04150 whole entry, looked up, the tested form may be a part): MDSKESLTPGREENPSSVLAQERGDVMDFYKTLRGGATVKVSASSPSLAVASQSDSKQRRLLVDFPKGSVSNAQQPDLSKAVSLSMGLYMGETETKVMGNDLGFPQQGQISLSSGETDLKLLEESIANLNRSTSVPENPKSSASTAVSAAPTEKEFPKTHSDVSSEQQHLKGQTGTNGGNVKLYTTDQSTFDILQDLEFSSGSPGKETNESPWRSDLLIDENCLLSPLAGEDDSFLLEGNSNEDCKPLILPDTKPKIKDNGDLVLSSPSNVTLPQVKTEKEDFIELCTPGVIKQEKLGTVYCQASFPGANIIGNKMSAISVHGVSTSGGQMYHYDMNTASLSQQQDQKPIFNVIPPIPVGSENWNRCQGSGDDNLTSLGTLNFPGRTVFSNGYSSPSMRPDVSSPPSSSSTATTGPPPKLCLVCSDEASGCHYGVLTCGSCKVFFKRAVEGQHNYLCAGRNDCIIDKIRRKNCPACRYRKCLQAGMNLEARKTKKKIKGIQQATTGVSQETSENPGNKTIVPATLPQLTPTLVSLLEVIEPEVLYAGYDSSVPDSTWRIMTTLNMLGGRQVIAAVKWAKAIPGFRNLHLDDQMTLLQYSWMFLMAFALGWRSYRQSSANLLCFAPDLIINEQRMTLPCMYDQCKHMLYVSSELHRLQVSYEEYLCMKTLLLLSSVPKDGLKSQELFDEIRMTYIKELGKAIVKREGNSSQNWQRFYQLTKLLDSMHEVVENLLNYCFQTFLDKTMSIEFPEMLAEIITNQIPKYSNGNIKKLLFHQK
# In short: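 Transiently transfected HepG2 cells express chimeric NR-GAL4 proteins acting on GAL4-UAS reporter units. Compounds are applied for 24 h. mRNA induction over DMSO is measured by capillary electrophoresis.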
# [2] = molecular target: Bile acid receptor (Homo sapiens) (UniProt Q96RI1); assay: ATG_FXR_TRANS: Attagene TRANS-FACTORIAL HepG2 Assay for Farnesoid X Receptor (FXR) (AID 2282979); conditions: HepG2 Attagene TRANS FXR-GAL4 reporter transcription;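 also: hits raise reporter mRNA above DMSO so AC50 marks FXR activation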
# Chain of Bile acid receptor (Homo sapiens) (Q96RI1 whole entry, looked up, the tested form may be a part): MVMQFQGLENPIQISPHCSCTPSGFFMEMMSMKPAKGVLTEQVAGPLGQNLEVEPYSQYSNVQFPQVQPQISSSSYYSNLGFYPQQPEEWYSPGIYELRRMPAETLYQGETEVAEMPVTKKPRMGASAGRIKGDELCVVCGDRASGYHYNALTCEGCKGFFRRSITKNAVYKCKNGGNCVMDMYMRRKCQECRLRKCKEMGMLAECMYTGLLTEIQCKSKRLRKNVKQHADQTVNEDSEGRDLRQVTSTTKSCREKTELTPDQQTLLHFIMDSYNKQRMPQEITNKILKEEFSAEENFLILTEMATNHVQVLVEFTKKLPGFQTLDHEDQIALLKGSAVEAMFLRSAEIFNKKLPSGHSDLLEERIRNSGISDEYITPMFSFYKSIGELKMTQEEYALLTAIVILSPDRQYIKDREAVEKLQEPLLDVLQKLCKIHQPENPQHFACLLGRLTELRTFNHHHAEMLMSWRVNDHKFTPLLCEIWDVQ
# In short: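 HepG2 cells transiently transfected with reporter constructs in which a chimeric FXR-GAL4 protein drives a GAL4-UAS reporter; 24 h compound exposure. Reporter mRNA measured by RT-PCR, FAM labelling, HpaI digestion and capillary electrophoresis; gain-of-signal versus DMSO.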
# [3] = molecular target: Oxysterols receptor LXR-beta (Homo sapiens) (UniProt P55055); assay: ATG_LXRb_TRANS: Attagene TRANS-FACTORIAL HepG2 Assay for human Liver X Receptor beta (LXRb) (AID 2282981); conditions: HepG2 Attagene TRANS GAL4-LXRb reporter, mRNA
# Chain of Oxysterols receptor LXR-beta (Homo sapiens) (P55055 whole entry, looked up, the tested form may be a part): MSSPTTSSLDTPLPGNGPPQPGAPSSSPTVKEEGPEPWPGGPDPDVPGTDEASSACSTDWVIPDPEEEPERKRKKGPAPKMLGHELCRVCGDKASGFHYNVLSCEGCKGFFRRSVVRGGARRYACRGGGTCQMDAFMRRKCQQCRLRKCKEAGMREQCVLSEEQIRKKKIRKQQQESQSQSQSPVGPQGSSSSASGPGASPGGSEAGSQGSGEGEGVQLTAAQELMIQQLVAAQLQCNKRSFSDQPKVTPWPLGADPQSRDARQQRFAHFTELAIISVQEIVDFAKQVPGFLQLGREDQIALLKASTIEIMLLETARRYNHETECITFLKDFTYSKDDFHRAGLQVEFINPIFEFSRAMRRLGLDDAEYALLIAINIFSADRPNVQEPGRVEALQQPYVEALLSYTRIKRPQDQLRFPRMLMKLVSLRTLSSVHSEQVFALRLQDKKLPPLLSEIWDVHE
# In short: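 HepG2 cells transiently transfected with multiple reporter transcription units carrying chimeric NR-Gal4 proteins acting on GAL4-UAS reporters; compound exposure 24 h. Reporter mRNA quantified by RT-PCR, 6-FAM labelling, HpaI digestion and capillary electrophoresis; gain of signal versus DMSO.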
# [4] = molecular target: Hepatocyte nuclear factor 4-alpha (Homo sapiens) (UniProt P41235); assay: ATG_HNF4a_TRANS: Attagene TRANS-FACTORIAL HepG2 Assay for human Hepatocyte Nuclear Factor 4 alpha (HNF4a) (AID 2282982); conditions: HepG2 HNF4a transactivation reporter, mRNA readout
# Chain of Hepatocyte nuclear factor 4-alpha (Homo sapiens) (P41235 whole entry, looked up, the tested form may be a part): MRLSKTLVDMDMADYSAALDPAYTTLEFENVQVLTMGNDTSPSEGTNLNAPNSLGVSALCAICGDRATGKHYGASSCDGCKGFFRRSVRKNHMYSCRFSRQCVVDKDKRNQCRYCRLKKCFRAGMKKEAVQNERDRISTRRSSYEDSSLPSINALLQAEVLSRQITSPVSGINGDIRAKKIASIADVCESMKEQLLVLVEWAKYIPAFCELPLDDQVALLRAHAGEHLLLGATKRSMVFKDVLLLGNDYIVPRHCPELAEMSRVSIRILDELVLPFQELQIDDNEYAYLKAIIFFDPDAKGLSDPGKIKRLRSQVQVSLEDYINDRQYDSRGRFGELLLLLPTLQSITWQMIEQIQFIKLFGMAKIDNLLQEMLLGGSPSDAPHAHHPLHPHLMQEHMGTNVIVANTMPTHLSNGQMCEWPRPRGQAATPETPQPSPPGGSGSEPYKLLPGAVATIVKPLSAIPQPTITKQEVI
# In short: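 HepG2 cells transiently transfected with multiplexed GAL4-UAS reporter units responsive to chimeric NR-GAL4 proteins; compound exposure 24 h. Reporter mRNA quantified by RT-PCR, 6-FAM labelling, HpaI digestion and capillary electrophoresis; gain of signal versus DMSO baseline.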
# [5] = ATG_M_06_TRANS: Attagene TRANS-FACTORIAL HepG2 Assay for M06 Transcription Factor (Internal Marker) (AID 2282983); conditions: HepG2 Attagene TRANS M06 internal marker reporter;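 also: reporter transcript level by RT-PCR then capillary electrophoresis fluorescence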
# In short: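 HepG2 cells transiently transfected with multiplexed GAL4-UAS reporter transcription units; after 24 h compound exposure, reporter mRNA measured by RT-PCR, FAM-labelled primer extension, HpaI digestion and capillary electrophoresis. Gain-of-signal fitted versus DMSO baseline; background control readout.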
# [6] = molecular target: Nuclear receptor subfamily 4 group A member 2 (Homo sapiens) (UniProt P43354); assay: ATG_NURR1_TRANS: Attagene TRANS-FACTORIAL HepG2 Assay for human Nuclear Receptor Related Protein 1 (NURR1) (AID 2282985); conditions: HepG2 Attagene TRANS reporter, mRNA readout
# Chain of Nuclear receptor subfamily 4 group A member 2 (Homo sapiens) (P43354 whole entry, looked up, the tested form may be a part): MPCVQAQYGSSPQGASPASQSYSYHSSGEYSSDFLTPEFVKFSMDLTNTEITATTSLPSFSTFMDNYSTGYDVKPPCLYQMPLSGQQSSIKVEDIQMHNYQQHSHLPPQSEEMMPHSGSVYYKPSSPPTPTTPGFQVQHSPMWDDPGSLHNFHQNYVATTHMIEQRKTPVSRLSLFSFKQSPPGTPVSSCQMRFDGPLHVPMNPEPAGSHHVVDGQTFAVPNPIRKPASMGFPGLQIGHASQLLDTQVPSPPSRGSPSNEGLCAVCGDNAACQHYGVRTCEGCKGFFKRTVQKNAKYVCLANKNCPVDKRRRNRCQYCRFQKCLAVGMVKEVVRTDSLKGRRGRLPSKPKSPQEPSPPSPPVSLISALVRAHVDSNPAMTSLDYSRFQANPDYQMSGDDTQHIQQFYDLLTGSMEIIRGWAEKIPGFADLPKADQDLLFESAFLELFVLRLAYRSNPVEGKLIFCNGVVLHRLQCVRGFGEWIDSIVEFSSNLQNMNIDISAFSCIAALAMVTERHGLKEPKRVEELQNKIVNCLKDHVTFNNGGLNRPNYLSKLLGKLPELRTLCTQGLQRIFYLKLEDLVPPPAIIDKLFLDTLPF
# In short: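 HepG2 cells transiently transfected with GAL4-UAS reporter units and chimeric NR-Gal4 constructs; chemical exposure 24 h. Reporter mRNA quantified by RT-PCR, fluorescent labelling and capillary electrophoresis; gain of signal fitted relative to DMSO baseline.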
# [7] = molecular target: Transcriptional activator Myb (Homo sapiens) (UniProt P10242); assay: ATG_Myb_CIS: Attagene CIS-FACTORIAL HepG2 Assay for human Myeloblastosis (Myb) Proto-Oncogene Transcription Factor (AID 2282986; active = hit-call score of the fitted dose curve at least 0.9, where 1 is the maximum; inactive = score below 0.9); conditions: HepG2 Attagene CIS-FACTORIAL Myb reporter transcription; actives raise or lower the signal
# Chain of Transcriptional activator Myb (Homo sapiens) (P10242 whole entry, looked up): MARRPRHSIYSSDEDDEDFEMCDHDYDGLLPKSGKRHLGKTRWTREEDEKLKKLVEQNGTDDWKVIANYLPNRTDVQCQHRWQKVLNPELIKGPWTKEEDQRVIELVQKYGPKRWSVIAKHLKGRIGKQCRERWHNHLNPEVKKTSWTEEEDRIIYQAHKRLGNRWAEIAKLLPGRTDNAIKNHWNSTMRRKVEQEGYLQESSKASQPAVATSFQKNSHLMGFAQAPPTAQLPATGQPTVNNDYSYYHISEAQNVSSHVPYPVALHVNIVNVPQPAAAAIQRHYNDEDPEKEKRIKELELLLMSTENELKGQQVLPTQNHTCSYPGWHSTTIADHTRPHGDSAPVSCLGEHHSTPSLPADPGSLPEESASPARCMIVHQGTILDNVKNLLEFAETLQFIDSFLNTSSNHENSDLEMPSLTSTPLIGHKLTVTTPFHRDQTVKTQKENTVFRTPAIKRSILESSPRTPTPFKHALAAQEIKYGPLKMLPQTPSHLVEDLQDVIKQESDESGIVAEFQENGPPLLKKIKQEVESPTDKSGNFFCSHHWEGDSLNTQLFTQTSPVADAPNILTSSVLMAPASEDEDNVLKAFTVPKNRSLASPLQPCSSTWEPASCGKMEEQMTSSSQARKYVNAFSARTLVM
# In short: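 Using HepG2 liver cells bearing transiently transfected cis-promoter reporter constructs, the assay measures induction or loss of reporter mRNA after 24 hours of dosing. Detection used fluorescently labeled RT-PCR products separated by capillary electrophoresis.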
# [8] = molecular target: Nuclear respiratory factor 1 (Homo sapiens) (UniProt Q16656); assay: ATG_NRF1_CIS: Attagene CIS-FACTORIAL HepG2 Assay for human Nuclear Respiratory Factor 1 (NRF1) Orphan Gene (AID 2282987; active = hit-call score of the fitted dose curve at least 0.9, where 1 is the maximum; inactive = score below 0.9); conditions: HepG2 NRF1 cis-element reporter, Attagene multiplex; actives raise or lower the signal
# Chain of Nuclear respiratory factor 1 (Homo sapiens) (Q16656 whole entry, looked up): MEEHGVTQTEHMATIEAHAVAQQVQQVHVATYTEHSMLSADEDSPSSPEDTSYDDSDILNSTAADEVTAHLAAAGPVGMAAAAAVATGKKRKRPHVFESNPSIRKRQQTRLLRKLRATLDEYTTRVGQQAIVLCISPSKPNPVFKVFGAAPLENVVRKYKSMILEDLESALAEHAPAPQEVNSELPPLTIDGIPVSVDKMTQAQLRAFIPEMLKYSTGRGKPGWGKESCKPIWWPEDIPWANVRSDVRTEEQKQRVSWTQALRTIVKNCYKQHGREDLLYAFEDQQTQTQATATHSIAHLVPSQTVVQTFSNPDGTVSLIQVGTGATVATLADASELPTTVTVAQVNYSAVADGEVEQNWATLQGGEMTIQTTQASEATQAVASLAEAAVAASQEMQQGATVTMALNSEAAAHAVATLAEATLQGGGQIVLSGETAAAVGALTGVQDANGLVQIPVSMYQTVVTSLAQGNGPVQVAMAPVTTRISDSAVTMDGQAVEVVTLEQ
# In short: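 Reporter mRNA induction or loss in HepG2 cells after 24 h dosing; cis-regulated reporter constructs report endogenous transcription-factor activity. Quantified by RT-PCR/capillary electrophoresis fluorescence, DMSO-referenced.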
# [9] = ATG_M_32_TRANS: Attagene TRANS-FACTORIAL HepG2 Assay for M32 Transcription Factor (Internal Marker) (AID 2282984); conditions: HepG2 Attagene TRANS M32 internal marker reporter
# In short: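 HepG2 cells transiently transfected with multiple GAL4-UAS reporter transcription units, dosed for 24 hours; reporter mRNA quantified by RT-PCR, 6-FAM primer extension, HpaI digestion and capillary electrophoresis. Gain-of-signal fitted versus DMSO baseline; internal background-control marker.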
# [10] = molecular target: Oxysterols receptor LXR-alpha (Homo sapiens) (UniProt Q13133); assay: ATG_LXRa_TRANS: Attagene TRANS-FACTORIAL HepG2 Assay for human Liver X Receptor alpha (LXRa) (AID 2282980); conditions: HepG2 Attagene TRANS reporter, LXRa transactivation
# Chain of Oxysterols receptor LXR-alpha (Homo sapiens) (Q13133 whole entry, looked up, the tested form may be a part): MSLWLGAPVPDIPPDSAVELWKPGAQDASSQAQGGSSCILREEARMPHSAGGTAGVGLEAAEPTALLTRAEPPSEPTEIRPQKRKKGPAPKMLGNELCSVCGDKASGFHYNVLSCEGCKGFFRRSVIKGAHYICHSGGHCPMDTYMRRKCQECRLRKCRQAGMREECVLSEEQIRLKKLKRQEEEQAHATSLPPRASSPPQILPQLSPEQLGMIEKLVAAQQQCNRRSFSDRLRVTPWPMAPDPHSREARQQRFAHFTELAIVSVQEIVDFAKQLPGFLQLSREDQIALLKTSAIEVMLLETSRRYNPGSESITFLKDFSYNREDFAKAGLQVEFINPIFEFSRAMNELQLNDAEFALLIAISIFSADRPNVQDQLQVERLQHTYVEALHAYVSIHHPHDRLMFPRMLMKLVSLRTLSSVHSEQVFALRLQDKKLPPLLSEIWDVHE
# In short: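 HepG2 cells were transiently transfected with multiplexed reporter units driven by chimeric LXRa–GAL4 fusion proteins, then dosed for 24 h. Reporter mRNA was quantified by RT-PCR, fluorescent labelling and capillary electrophoresis; gain of signal fitted against DMSO baseline.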
SMILES,outcome [1],outcome [2],outcome [3],outcome [4],outcome [5],outcome [6],outcome [7],outcome [8],outcome [9],AC50 [10],outcome [10],AC50 [6],AC50 [8],AC50 [1]
OCCN1CCNCC1,inactive,inactive,inactive,inactive,inactive,inactive,inactive,inactive,,,,,,
CN(C)CCOCCN(C)C,inactive,inactive,inactive,,,,inactive,inactive,inactive,,,,,
C#C[C@]1(O)CC[C@H]2[C@@H]3CCC4=Cc5oncc5C[C@]4(C)[C@H]3CC[C@@]21C,inactive,inactive,,,inactive,inactive,,inactive,,26.4 µM (active),,,,
CC(C)(C#N)c1cc(Cn2cncn2)cc(C(C)(C)C#N)c1,inactive,inactive,inactive,inactive,inactive,,inactive,inactive,inactive,,inactive,,,
CSc1nnc(C(C)(C)C)c(=O)[nH]1,inactive,inactive,,inactive,,,inactive,inactive,inactive,,,,,
CC1=CCC2C(C1)C2(C)C (configuration not stated),inactive,inactive,inactive,inactive,inactive,,inactive,inactive,inactive,,inactive,,,
CCCC(C)C=O (configuration not stated),inactive,inactive,inactive,,,,inactive,inactive,inactive,,,,,
CCCc1c(OCCCOc2ccc(OCC(=O)O)cc2)ccc(C(C)=O)c1O,inactive,inactive,inactive,,inactive,,inactive,,,,inactive,100 µM (active),100 µM (active),
O=C(O)C[C@H](O)C[C@H](O)/C=C/c1c(C2CC2)nc2ccccc2c1-c1ccc(F)cc1,inactive,inactive,inactive,inactive,inactive,,inactive,inactive,inactive,,,,,
O=C(O)c1cccc(C(F)(F)F)c1,inactive,,inactive,inactive,inactive,,inactive,inactive,inactive,,inactive,,,
C=CC[N+](C)(C)CC=C,inactive,,,inactive,inactive,inactive,inactive,inactive,inactive,,inactive,,,
C=C(C)C(=O)O,inactive,,inactive,,,inactive,inactive,inactive,inactive,,inactive,,,
COC(=O)OC,inactive,,inactive,,inactive,inactive,inactive,inactive,inactive,,inactive,,,
CC(=O)OCCOC(C)=O,inactive,,,inactive,inactive,,,inactive,,,inactive,,,
CCN(CC)c1ccc(C(=C2C=CC(=[N+](CC)CC)C=C2)c2ccc(S(=O)(=O)O)cc2S(=O)(=O)[O-])cc1,inactive,,,inactive,inactive,inactive,inactive,inactive,inactive,,inactive,,,
CC(C)CCCCCCCOC(=O)c1ccc(C(=O)OCCCCCCCC(C)C)c(C(=O)OCCCCCCCC(C)C)c1,inactive,,,inactive,inactive,,inactive,inactive,inactive,,inactive,,,
O=C(O)c1ccc(C(=O)O)cc1,inactive,,,inactive,inactive,inactive,inactive,inactive,inactive,,inactive,,,
C=C(C)C(=O)OCCOC(=O)CC(C)=O,inactive,,inactive,,,,inactive,inactive,,,inactive,,,
COc1cc(C=O)ccc1OC(=O)C(C)C,inactive,,inactive,,inactive,,inactive,inactive,,,inactive,,,
Nc1cc([N+](=O)[O-])ccc1Cl,inactive,inactive,,,inactive,,inactive,inactive,,,,,,
CCc1ccc(C=O)cc1,inactive,,inactive,inactive,inactive,,inactive,inactive,inactive,,inactive,,,
CC1=CCC(O)(C(C)C)CC1 (configuration not stated),inactive,,inactive,inactive,inactive,,inactive,inactive,inactive,,inactive,,,
C=CCOc1nc(OCC=C)nc(OCC=C)n1,inactive,,inactive,,inactive,,inactive,inactive,inactive,,inactive,,,
C[C@]12CC[C@H]3[C@@H](CCC4=CC(=O)CC[C@@]43C)[C@@H]1CC[C@@H]2C(=O)CO,,,inactive,,inactive,inactive,inactive,inactive,inactive,,inactive,,,6.33 µM (active)
Cc1ccccc1C=O,inactive,,inactive,inactive,,,inactive,inactive,inactive,,inactive,,,
O=C1CCCCCCCCCCOCCCCO1,inactive,,,inactive,inactive,inactive,,inactive,,,inactive,,,
CC(CCO)CCCC(C)(C)O (configuration not stated),inactive,,inactive,,inactive,,inactive,inactive,inactive,,inactive,,,
C[Si](O[Si](C)(C)C)O[Si](C)(C)C,inactive,,inactive,,,inactive,inactive,inactive,inactive,,inactive,,,
C/C=C(\C)C(=O)OCc1ccccc1,inactive,,inactive,,inactive,inactive,inactive,inactive,inactive,,inactive,,,
